Screening results deposited in PubChem by National Center for Advancing Translational Sciences (NCATS).
Compounds with a hit are over-represented: about 12% of the library has one in this group of screens.
G9a block – G9a (human) methyltransferase inhibition. G9a H3K9 monomethylation, AlphaScreen, 2 h. Potency, µM (series often up to 102 µM), without a hit: at the highest dose activity, negative = inhibition, actives largely listed as inhibitors. 350,000 tested, 8.8% active. AID 504332; further: on the % scale 0 is the no-effect control and ±100 the full control effect; nearly all actives have a fitted effect of over 75% in size
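G9a (20 nM) was preincubated 15 min with compound, then reacted 2 h at room temperature with 500 nM biotin-H3K9 peptide and 20 µM SAM. Monomethyl-H3K9 detected by AlphaScreen using anti-H3K9me1 antibody.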
Sfp PPTase inh – inhibitors of Bacillus subtilis Sfp phosphopantetheinyl transferase. Biochemical Sfp PPTase activity, qHTS. Q9F4F7. Potency, µM, inactives show largest response in the series, negative = inhibition, actives largely listed as inhibitors. 310,000 tested, 3.5% active;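 further: the enzyme is Sfp with the accession as filed and its product quenches rhodamine fluorescence; 0% = enzyme reaction without inhibitor and -100% = no enzyme wells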
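Reaction rates are the 30-min fluorescence difference (ex 525, em 598 nm) in wells containing 15 nM Sfp, 5 uM rhodamine-CoA and 12.5 uM BHQ-2-YbbR at pH 7.6 with 10 mM MgCl2.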
JMJD2A Tudor – JMJD2A Tudor domain (human) inhibition; 390,000 tested, 4.4% active; AlphaScreen JMJD2A-Tudor / H3K4me3 peptide binding; AID 504339; Potency, µM (highest dose often 114 µM), for inactives: at the top dose activity change, negative = inhibition, usual class: inhibitors; further: on the % scale 0 is the no-effect control and ±100 the full control effect; nearly all actives have a fitted effect of over 50% in size
BAZ2B inh – inhibitors of human BAZ2B bromodomain; Q9UIF8; AlphaScreen BAZ2B-H3K14Ac peptide displacement; Potency, µM (series often up to 114 µM), for the others: top-dose activity change, negative = inhibition, hits mostly inhibitors; 360,000 tested, 4.4% active; further: on the % scale 0 is the no-effect control and ±100 the full control effect; nearly all actives have a fitted effect of over 60% in size
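Complex of BAZ2B and biotin-H3K14Ac (50 nM apiece) forms over 30 min at RT, then faces library compounds up to 110 uM for another 30 min; AlphaScreen beads added, 20 min dark incubation, luminescence read.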
HP1b chromo inh – blocks HP1-beta chromodomain binding to methylated histone tails; 390,000 tested, 0.56% active; P83916; Potency, µM (doses to about 114 µM), for inactives: top-dose activity change, negative = inhibition, most hits filed as inhibitors; AlphaScreen HP1-beta / biotin-H3K9me3 peptide binding; further: nearly all actives have a fitted effect of over 70% in size
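HP1-beta protein (50 nM final) preincubated 30 min at room temperature with biotinylated H3(1-18)K9me3 peptide (50 nM) in PBS pH 7.4, 0.01% Tween-20, then compound added for 30 min. AlphaScreen streptavidin donor/nickel chelate acceptor beads (10 ug/mL final), 30 min dark, luminescence read.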
Active calls of the source: *; ? = inconclusive; . = no result shown; [ ] = another dose, or the depositor's remark. The call rests on the fitted dose curve; in most records, active means well fitted curve in the direction sought with a large enough effect; inconclusive means small, poorly fitted or top-dose-only effect, or another doubt; inactive means no such curve, though single readings can be large; an effect the other way counts as inactive or inconclusive. Potency means the concentration at half of the fitted maximal effect.

SMILES | G9a block | Sfp PPTase inh | JMJD2A Tudor | BAZ2B inh | HP1b chromo inh
Clc1ccccc1Cc1cn2cc(-c3ccccc3)nc2s1 | 1.0%[59 µM] | . | -3.8% | -2.2% | 30.4%
O=C(NCCOc1ccccc1)C(=O)c1c[nH]c2ccccc12 | . | -9.4% | -26.6% | -3.0% | 17.3%[57 µM]
Cc1[nH]n(-c2ccc([N+](=O)[O-])cc2)c(=O)c1C=NCCc1ccc(S(N)(=O)=O)cc1 | -12.4% | -25.5% | -7.9% | -12.1% | 36.9%
CCOC(=O)c1oc2ccc(CNC(C)(C)C)c(Cl)c2c1C | 8.91µM* | -7.4% | 10µM* | 50.1µM* | -33.4%
COC(=O)c1ccc(S(=O)(=O)N2CCN(C(c3ccccc3)c3ccccc3)CC2)n1C | 7.1% | 12.6% | -11.7% | -21.2% | 47.2%
COc1cc2c(-c3ccc4[nH]ccc4c3)c(-c3ccc(C#N)cc3)oc(=O)c2cc1OC | 2.9%[0.501 µM] | . | -12.7% | 50.7% | 34.6%
OC(c1ccc2c(c1)OCO2)c1nccc2ccccc12 (centres undefined) | 44.7µM* | -8.0% | ? | -23.9% | 54.1%
Cc1nc(NS(=O)(=O)c2ccc(Cl)s2)c2c3c(sc2n1)CCCC3 | 50.1µM* | 23.5% | -26.2% | -29.1% | 18.2%
COC(=O)c1cccc(NC(=S)Nc2cccc(Cl)c2Cl)c1 | 5.0%[59 µM] | 9.6% | 10.1% | -2.0% | 11.3%
Cc1ccccc1N1CCN(CC(=O)Nc2nc(C)c(C(=O)N(C)C)s2)CC1 | 11.4%[59 µM] | -6.3% | ? | -17.9% | 33.5%
CCCc1nc2oc3c(NCC4CCCO4)ncnc3c2c2c1COC(C)(C)C2 (centres undefined) | 3.1% | 8.2% | -11.2% | 2.3% | 7.3%
CCOC(=O)c1c(-c2ccc(C)o2)csc1NC(=O)CSc1nncs1 | 10µM* | 7.94µM* | 56.2µM* | -3.1% | ?
Nc1c(NC=O)c(=O)n(Cc2ccccc2)c(=O)n1Cc1ccccc1 | . | . | -5.8% | . | 16.9%
COc1cc(C2C=C(C34CC5CC(CC(C5)C3)C4)NC(=S)N2)cc(OC)c1OC (centres undefined) | -30.3%[12.7 µM] | 12.8% | -27.2% | -38.7% | 22.1%
CN(C)CCN(C(=O)c1cccc(N2C(=O)CCC2=O)c1)c1nc2ccc(Br)cc2s1 | ? | 2.3% | -9.6% | -5.3% | 9.7%
CCn1ccnc1CNC(=O)c1ccc2oc(CCCc3ccccc3)nc2c1 | . | 2.5% | ? | ? | 13.6%
CCCC(=O)N(c1ccc2oc(=O)sc2c1)S(=O)(=O)c1ccccc1 | -31.9%[12.7 µM] | 14.1µM* | -7.5% | -2.4% | 26.7%
Cc1cc(C)cc(-n2ccnc2SCC(=O)Nc2ccccc2F)c1 | 14.1µM* | . | ? | 28.2µM* | ?
COc1ccc(C(=O)Nc2cc3c(cc2N2CCOCC2)n(C)c(=O)n3C)cc1OC | 26.8% | 21.9% | -19.5% | ? | 36.9%
C=CCn1c(SCC(=O)N2CCOCC2)nc2scc(-c3ccco3)c2c1=O | ? | 2.82µM* | 28.2µM* | ? | -23.0%
O=C(Nc1nc(-c2ccc(F)cc2)cs1)C1CCN(C(=O)c2ccc(F)cc2)CC1 | 35.5µM* | . | -23.4% | -0.2% | 11.3%
CN(C)CCNc1nc2sc3c(c2c(=O)n1CCc1ccccc1)CCCCC3 | 39.8µM* | -18.0% | 50.1µM* | 44.7µM* | -24.3%
C=C(C)C(O)/C=C/c1cccc(OC)c1 (centres undefined) | . | 19.7% | . | . | .
O=C(Nc1ccc(NC(=O)c2ccc([N+](=O)[O-])cc2[N+](=O)[O-])cc1)c1ccco1 | -12.9% | -12.7% | -6.8% | 4.7% | 4.7%
CCCCn1c(C23CC4CC(CC(C4)C2)C3)n[nH]c1=S | . | -14.8% | 31.6µM* | -34.0% | -10.4%
SMILES | G9a block | Sfp PPTase inh | JMJD2A Tudor | BAZ2B inh | HP1b chromo inh
O=C1OC(c2cccs2)=N/C1=C\c1ccc(-c2cccc(Cl)c2)o1 | 35.5µM* | 79.4µM* | -29.1% | ? | 7.6%
O=C(c1ccc(NC(=S)NCc2ccco2)cc1)N1CCOCC1 | 44.7µM* | 14.2% | -6.5% | -18.4% | 9.8%
O=C1/C(=C\c2ccccc2)CN(C(=O)CCN2CCCCC2)C/C1=C/c1ccccc1 | . | . | -23.6% | . | 5.1%
CCCOc1cccc(C2/C(=C(/O)c3ccccc3)C(=O)C(=O)N2CCN(C)C)c1 (centres undefined) | -4.5%[12.7 µM] | 6.6% | -13.0% | ? | 14.3%
COc1ccc(-c2nc3cnc(Nc4cccc(OC)c4)nc3n(C3CC3)c2=O)cc1 | 5.8%[0.501 µM] | 3.7% | . | . | .
Cc1nn(C)c(Sc2ccccc2N)c1[N+](=O)[O-] | 7.94µM* | 3.55µM* | 17.8µM* | -37.3% | -16.8%
O=[N+]([O-])c1ccccc1NC1CCN(Cc2ccccc2)CC1 | . | 19.2% | ? | 39.8µM* | ?
S=C(NCCc1c[nH]c2ccccc12)NC1CCCCC1 | 22.1%[59 µM] | 17.3% | 35.5µM* | ? | ?
Cc1ccc(N2CC(C(=O)Nc3ccc(N(C)C)cc3)CC2=O)cc1C (centres undefined) | -30.2%[12.7 µM] | ? | 56.2µM* | ? | -5.7%
COc1ccc(CCNC(=O)CN2C(=O)c3ccccc3S2(=O)=O)cc1OC | -2.1%[59 µM] | 20.8% | -6.0% | 1.0% | 25.6%
N#Cc1ccccc1CSc1ccc(-c2nc3ccccc3[nH]2)cn1 | ? | 4.47µM* | -11.2% | 4.4% | -3.2%
COc1ccc(-c2noc3c2-c2nc(-c4ccccc4F)sc2CC3)cc1 | 22.4µM* | -21.1% | -6.2% | -6.6% | 32.6%
COc1cccc(NC(=O)C(Sc2nnc(Nc3ccccc3C)s2)c2ccccc2)c1 (centres undefined) | ? | 18.4% | -15.6% | -3.9% | 25.3%
O=S(=O)(Nc1ccc(Cl)cc1)c1ccc(N2CCOCC2)c(NC(=S)NCCN2CCOCC2)c1 | 4.47µM* | 3.98µM* | 79.4µM* | ? | ?
CCOc1ccccc1CNC(=O)C1CCN(c2nn3cc(-c4ccc(F)cc4)nc3s2)CC1 | -8.5%[59 µM] | . | -9.6% | 1.8% | 30.3%
C#CCOCCOCCOCCNc1nc(N2CCN(C(=O)CCCCCCCCCCNC(=O)[C@@H](CCSC)n3cc(CCO)nn3)CC2)nc(N2CCN(C(=O)CCCCCCCCCCNC(=O)[C@@H]([C@H](C)O)n3cc(C)nn3)CC2)n1 | -3.8%[2.33 µM] | . | -15.0% | ? | 46.3%
Cc1cc2cc(CNS(=O)(=O)c3ccccc3)ccc2n1C | 50.1µM* | -19.9% | ? | ? | -4.9%
Cc1cc(C([O-])=C(C(=S)Nc2ccccc2)[n+]2ccccc2)c(C)n1-c1ccccc1 | . | . | 31.6µM* | . | ?
COCc1nnc(NC(=O)C2CCN(C(=O)c3ccco3)CC2)s1 | 12.6µM* | 50.1µM* | 13.4% | -2.0% | -15.9%
O=C1ON=C(c2ccccc2)/C1=C/c1ccco1 | 31.6µM* | 50.1µM* | -35.9% | 39.8µM* | 12.3%
COc1ccc(-c2nc3cnc(N4CCOCC4)nc3n(Cc3cccc(OC)c3)c2=O)cc1 | 14.3%[0.501 µM] | 8.6% | . | . | .
